PubChem BioAssay (EPA / NIEHS)
Calls of active or inactive are those of the source. How the source made its calls: active means hit-call score of the fitted dose curve at least 0.9, where 1 is the maximum; inactive means score below 0.9.

Key:
Conditions in all cases: mRNA level, 48 h; actives raise or lower the signal
[1] = read-out: Signal transducer and activator of transcription 3 (Homo sapiens) (UniProt P40763); experiment: LTEA_HepaRG_STAT3: Life Technologies and Expression Analysis (LTEA) Assay for Signal transducer and activator of transcription (STAT3) using HepaRG (AID 2283529)
Method in brief: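 HepaRG, 48 h exposure, 8-pt half-log series (top 100 uM), 0.5% DMSO vehicle, duplicates. Readout: STAT3 transcript by Fluidigm qRT-PCR, housekeeping-normalized; bidirectional fit vs DMSO baseline.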

[2] = read-out: solute carrier (SLCO1B1), SLCO1B1 (gene 10599); experiment: LTEA_HepaRG_SLCO1B1: Life Technologies and Expression Analysis (LTEA) Assay for solute carrier (SLCO1B1) using HepaRG (AID 2283530)
Method in brief: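 Human HepaRG cultures treated for 48 h with an eight-concentration half-log series topping at 100 uM; SLCO1B1 measured by qRT-PCR and fitted bidirectionally relative to DMSO.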

[3] = read-out: sulfotransferase 2A1 (SULT2A1), SULT2A1 (gene 6822); experiment: LTEA_HepaRG_SULT2A1: Life Technologies and Expression Analysis (LTEA) Assay for sulfotransferase 2A1 (SULT2A1) using HepaRG (AID 2283531)
Method in brief: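 Gene-expression endpoint in a human liver cell line: SULT2A1 mRNA change after 48 h chemical treatment, curves fitted in both directions relative to 0.5% DMSO vehicle. Concentrations spanned eight half-log steps from 100 uM.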

[4] = read-out: Transforming Growth Factor (TGFA), TGFA (gene 7039); experiment: LTEA_HepaRG_TGFA: Life Technologies and Expression Analysis (LTEA) Assay for Transforming Growth Factor (TGFA) using HepaRG (AID 2283532)
Method in brief: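 qRT-PCR read-out of TGFA transcript, normalized to three housekeeping genes, fitted bidirectionally against 0.5% DMSO baseline. Human HepaRG cultures received chemicals for 48 h at eight half-log concentrations, top 100 uM.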

[5] = read-out: Transforming Growth Factor (TGFB1), TGFB1 (gene 7040); experiment: LTEA_HepaRG_TGFB1: Life Technologies and Expression Analysis (LTEA) Assay for Transforming Growth Factor (TGFB1) Transporter using HepaRG (AID 2283533)
Method in brief: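 Eight-point concentration-response (max 100 uM, half-log) in HepaRG under serum-free induction conditions, 48 h. TGFB1 mRNA by qRT-PCR, housekeeping-normalized.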

[6] = read-out: Tumor necrosis factor receptor 1 (TNFRSF1A), TNFRSF1A (gene 7132); experiment: LTEA_HepaRG_TNFRSF1A: Life Technologies and Expression Analysis (LTEA) Assay for Tumor necrosis factor receptor 1 (TNFRSF1A) using HepaRG (AID 2283535)
Method in brief: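 Assay uses 48 h chemical treatment of differentiated HepaRG monolayers, tested in duplicate at eight concentrations from 100 uM downward in 0.5% DMSO. mRNA is normalized to ACTB, GAPDH and POLR2A, with induction or suppression fitted relative to vehicle.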

[7] = read-out: Thyroid Hormone Responsive (THRSP), THRSP (gene 7069); experiment: LTEA_HepaRG_THRSP: Life Technologies and Expression Analysis (LTEA) Assay for Thyroid Hormone Responsive (THRSP) using HepaRG (AID 2283536)
Method in brief: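 qRT-PCR read-out (Fluidigm TaqMan), housekeeping-normalized (ACTB/GAPDH/POLR2A). HepaRG, 48 h chemical exposure, 8-pt half-log series from 100 uM in 0.5% DMSO, duplicates. Bidirectional curve fit vs 0.5% DMSO baseline.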

[8] = read-out: Cellular tumor antigen p53 (Homo sapiens) (UniProt P04637); experiment: LTEA_HepaRG_TP53: Life Technologies and Expression Analysis (LTEA) Assay for Tumor Protein P53 (TP53) using HepaRG (AID 2283537)
Method in brief: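 Read-out is TP53 transcript level by microfluidic qRT-PCR, normalised to three housekeeping genes and fitted bidirectionally against DMSO. Human HepaRG cells received compounds for 48 h, highest concentration 100 uM.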

[9] = read-out: UDP glucuronosyltransferase (UGT1A1), UGT1A1 (gene 54658); experiment: LTEA_HepaRG_UGT1A1: Life Technologies and Expression Analysis (LTEA) Assay for UDP glucuronosyltransferase (UGT1A1) using HepaRG (AID 2283538)
Method in brief: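 HepaRG, 48 h chemical exposure (top 100 uM, half-log 8-pt, 0.5% DMSO vehicle), duplicate wells; qRT-PCR (TaqMan, Fluidigm array) for UGT1A1 mRNA, housekeeping-normalized; bidirectional curve fit vs DMSO baseline.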

Measured: AC50

Chain of Cellular tumor antigen p53 (Homo sapiens) (P04637 whole entry, looked up): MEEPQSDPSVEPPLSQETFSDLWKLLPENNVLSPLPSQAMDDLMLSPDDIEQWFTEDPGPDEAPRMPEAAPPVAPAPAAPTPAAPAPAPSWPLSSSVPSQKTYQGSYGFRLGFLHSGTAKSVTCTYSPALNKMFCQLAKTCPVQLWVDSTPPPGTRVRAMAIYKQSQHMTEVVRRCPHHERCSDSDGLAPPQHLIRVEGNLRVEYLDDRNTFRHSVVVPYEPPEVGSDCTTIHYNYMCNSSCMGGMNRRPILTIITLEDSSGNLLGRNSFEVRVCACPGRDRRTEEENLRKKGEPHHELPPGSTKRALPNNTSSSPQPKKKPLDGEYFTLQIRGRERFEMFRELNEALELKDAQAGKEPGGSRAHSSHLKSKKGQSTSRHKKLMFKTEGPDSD
Chain of Signal transducer and activator of transcription 3 (Homo sapiens) (P40763 whole entry, looked up): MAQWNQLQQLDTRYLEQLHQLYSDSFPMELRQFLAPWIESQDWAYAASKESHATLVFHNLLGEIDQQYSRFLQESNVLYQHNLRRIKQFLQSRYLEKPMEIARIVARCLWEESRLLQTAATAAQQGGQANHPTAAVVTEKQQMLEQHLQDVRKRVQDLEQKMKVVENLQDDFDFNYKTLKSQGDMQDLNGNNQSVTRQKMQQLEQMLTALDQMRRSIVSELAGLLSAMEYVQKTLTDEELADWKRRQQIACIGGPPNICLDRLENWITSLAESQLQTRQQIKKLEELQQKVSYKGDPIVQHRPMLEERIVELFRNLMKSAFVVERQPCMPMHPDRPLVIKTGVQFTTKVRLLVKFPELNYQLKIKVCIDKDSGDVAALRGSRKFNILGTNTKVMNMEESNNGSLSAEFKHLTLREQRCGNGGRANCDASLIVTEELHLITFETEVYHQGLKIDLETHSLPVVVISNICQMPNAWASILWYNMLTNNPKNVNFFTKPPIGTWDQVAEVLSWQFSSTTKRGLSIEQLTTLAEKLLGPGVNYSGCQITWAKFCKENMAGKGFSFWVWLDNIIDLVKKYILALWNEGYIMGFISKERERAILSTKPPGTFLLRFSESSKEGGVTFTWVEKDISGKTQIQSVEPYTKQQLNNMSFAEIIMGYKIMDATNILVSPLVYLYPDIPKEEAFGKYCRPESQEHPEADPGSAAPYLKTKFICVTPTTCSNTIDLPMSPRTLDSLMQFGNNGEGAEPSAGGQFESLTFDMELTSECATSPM

CCOC(=O)CC(SP(=S)(OC)OC)C(=O)OCC (stereo not given)
inactive: all assays above

CC1=C(C(=O)Nc2ccccc2)SCCO1
active: [7] 17 µM | [9] 50 µM
not listed: [1]
inactive: all other assays above

Cc1ccc(-c2c(Cl)nc(C#N)n2S(=O)(=O)N(C)C)cc1
inactive: [4] | [5] | [8]
active: [2] 31.1 µM | [3] 10.3 µM | [6] 34.9 µM | [7] 6.18 µM | [9] 37.4 µM

CC(C)(C)c1ccc(CSc2cnn(C(C)(C)C)c(=O)c2Cl)cc1
inactive: [5] | [6] | [9]
active: [2] 2.34 µM | [3] 22.7 µM | [4] 2.96 µM | [7] 9.85 µM | [8] 2.82 µM

COc1ccc(C(c2ccc(OC)cc2)C(Cl)(Cl)Cl)cc1
active: [7] 81.7 µM | [8] 66.7 µM | [9] 12 µM
not listed: [1]
inactive: all other assays above

COc1nc(NC(C)C)nc(NC(C)C)n1
active: [9] 11.4 µM
not listed: [1]
inactive: all other assays above

COC(=O)C(C)Oc1ccc(Oc2ccc(Cl)cc2Cl)cc1 (stereo not given)
active: [7] 40 µM | [9] 20.7 µM
not listed: [1]
inactive: all other assays above

COC(=O)C=C(C)OP(=O)(OC)OC
not listed: [1]
inactive: all other assays above

CC1COC(Cn2cncn2)(c2ccc(Oc3ccc(Cl)cc3)cc2Cl)O1 (stereo not given)
active: [2] 12.8 µM | [3] 19.6 µM | [4] 13.6 µM | [5] 89.8 µM | [6] 72.2 µM | [7] 7.86 µM | [8] 11.6 µM | [9] 50 µM

C=CC1(C)OC(=O)N(c2cc(Cl)cc(Cl)c2)C1=O (stereo not given)
active: [3] 28 µM | [9] 22.7 µM
not listed: [1]
inactive: all other assays above

CCOP(=S)(OCC)SCn1c(=O)oc2cc(Cl)ccc21
not listed: [1]
inactive: all other assays above

Fc1ccc(Oc2ccnc3cc(Cl)cc(Cl)c23)cc1
active: [5] 50 µM | [7] 76.2 µM | [9] 13.3 µM
not listed: [1]
inactive: all other assays above

CCCC1COC(Cn2cncn2)(c2ccc(Cl)cc2Cl)O1 (stereo not given)
inactive: [6]
active: [2] 62.8 µM | [3] 59 µM | [4] 50 µM | [5] 27.3 µM | [7] 7.44 µM | [8] 34.3 µM | [9] 35.8 µM
